# Keap1 Nrf2 FP = Keap1-Nrf2 protein-protein interaction inhibitors, primary screen, biochemical, fluorescence polarization, single point. Kelch-like ECH-associated protein 1 (Homo sapiens), Q14145. Keap1 Kelch-Nrf2 peptide fluorescence polarization, 1536-well. inhibition, % at 9.4 µM. 340,000 compounds, 0.15% hits. AID 504523, 2011; in the data active means inhibition above about 12%;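 further: human Keap1 Kelch domain with fluorescein labeled Nrf2 9mer peptide probe; 0% = neutral control wells and 100% = peptide positive control; higher means more block of Keap1 binding to Nrf2 peptide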
# Target sequence (Q14145 whole entry, looked up, the tested form may be a part): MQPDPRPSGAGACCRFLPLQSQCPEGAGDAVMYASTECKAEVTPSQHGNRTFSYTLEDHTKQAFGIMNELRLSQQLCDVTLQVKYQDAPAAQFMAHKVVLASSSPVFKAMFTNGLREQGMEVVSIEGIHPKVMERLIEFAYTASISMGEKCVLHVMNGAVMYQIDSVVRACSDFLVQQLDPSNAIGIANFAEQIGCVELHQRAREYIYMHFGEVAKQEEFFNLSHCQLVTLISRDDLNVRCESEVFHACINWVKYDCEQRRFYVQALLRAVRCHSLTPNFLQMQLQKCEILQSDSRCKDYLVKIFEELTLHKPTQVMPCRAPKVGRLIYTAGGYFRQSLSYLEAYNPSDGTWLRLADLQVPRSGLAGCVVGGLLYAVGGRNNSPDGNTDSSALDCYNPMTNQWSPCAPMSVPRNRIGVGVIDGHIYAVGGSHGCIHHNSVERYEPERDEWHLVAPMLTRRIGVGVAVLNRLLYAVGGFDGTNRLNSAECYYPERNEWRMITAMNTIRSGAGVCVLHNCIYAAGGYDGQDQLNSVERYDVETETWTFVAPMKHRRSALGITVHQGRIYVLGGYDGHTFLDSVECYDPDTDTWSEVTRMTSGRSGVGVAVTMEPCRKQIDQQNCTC
# cardiac RTF act = cardiac RTF calcium sensitivity activators, primary screen, biochemical, IANBD-TnC fluorescence, EC20 calcium. Troponin I, cardiac muscle (Homo sapiens) + Troponin T, cardiac muscle (Homo sapiens) + …. IANBD-labeled TnC RTF fluorescence at EC20 calcium; 0% EC20 calcium, 100% full calcium. activation, % at 7.2 µM. 340,000 compounds, 0.24% hits. AID 493008, 2010;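 active means activation above the mean over all tested compounds plus 3 SD, cut at about 30% in these data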;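 further: rise in fluorescence read as greater calcium sensitivity of cardiac thin filaments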
# RTF Ca sens inh = cardiac RTF calcium sensitivity inhibitors, primary screen, biochemical, IANBD-TnC fluorescence, EC70 calcium | IANBD-labeled cardiac RTF, Ca2+ fluorescence | inhibition, % at 7.15 µM | 340,000 compounds, 0.12% hits | AID 493244, 2011;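 active means inhibition above the mean inhibition of all tested compounds plus 3 SD, cut at about 17% in these data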;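 further: assay run at fixed EC70 calcium of 1.6 mM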
# E coli Lon inh = inhibitors of E. coli Lon protease, primary screen, biochemical, fluorescence polarization; P0A9M0; purified E. coli Lon protease; inhibition, % at 7.94 µM; 360,000 compounds, 0.42% hits; AID 602123, 2011; in the data active means inhibition above about 13%, passing the limit was not always enough;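 further: 0% = enzyme with probe and DMSO and 100% = no enzyme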
# C-LANA FP = inhibitors of KSHV C-LANA binding to DNA, primary screen, biochemical, fluorescence polarization, FAM-LBS DNA, MBP-C-LANA, single point; inhibition, % at 9 µM; 340,000 compounds, 0.078% hits; Kaposi's sarcoma herpesvirus LANA C-terminal domain (residues 932-1162) DNA binding;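 active means highest replicate inhibition at or above 60% at 9 µM, even if other replicates fall short; inactive means all replicates below 60% inhibition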;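 further: 0% = neutral control wells and 100% = 4 µM acridine orange control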
# RTF Ca inh conf = cardiac RTF calcium sensitivity inhibitors, confirmation, biochemical, fluorescence readout; shares compounds with RTF Ca sens inh; reconstituted cardiac thin filaments; inhibition, % at 7.15 µM; 360 compounds, 8% hits; AID 504635, 2011; in the data active means inhibition above about 18%
# Active calls of the source: *; · = no result shown. Most compounds without a hit are left out; they make up all but 0.82% or so of the library.
SMILES,Keap1 Nrf2 FP,cardiac RTF act,RTF Ca sens inh,E coli Lon inh,C-LANA FP,RTF Ca inh conf
CCOc1ccc(C(=O)NCC(=O)OCC(=O)N(C)CC(=O)Nc2ccccc2CC)cc1OCC,-1,-8,-9,0,2,·
COc1ccc(-c2csc(NC(=O)CSc3nc(C)nc4sc(C(=O)O)c(C)c34)n2)cc1,2,0,3,0,103*,·
Cc1ccc(NC(=O)CSc2nnc3n2CCCCC3)cc1,1,3,22*,-2,-1,-6
C=CCN1C(=O)c2ccc(C(=O)OCC(=O)N3CCN(c4ccccc4)CC3)cc2C1=O,6,4,21*,-12,0,-3
CC1CCC(NC(=O)CN2C(=O)NC3(CCCCCC3)C2=O)CC1 (stereo not given),-5,8,0,-4,0,·
CCCn1nc(C(=O)N2CCN(S(=O)(=O)c3ccc(C)c(C)c3)CC2)c2ccccc2c1=O,2,2,2,-11,0,·
COc1cccc(NC(=S)N(CCc2c(C)[nH]c3ccc(C)cc23)Cc2cccs2)c1,-3,0,-4,-10,0,·
COc1ccc(NC(=O)CN(C)C(=O)c2cc3c(s2)CCC3)cc1,3,-4,20*,11,1,0
Nc1nc(NCCOCCO)nc(NC2CCCCC2)c1[N+](=O)[O-],-9,-5,3,6,-1,·
CN(C)c1ccc(C(=O)C=Cc2ccc([N+](=O)[O-])cc2)cc1,·,·,·,-7,·,·
O=[N+]([O-])c1cc(Cc2ccccc2)cc(C=Nc2ccc(N3CCOCC3)cc2)c1O,0,-13,21*,-23,0,5
CCCCn1c(SC(C)C(=O)NCC2CCCO2)nc2cc(C(=O)OC)ccc2c1=O (stereo not given),2,-4,19*,-13,-11,-4
CNc1ncnc2c1ncn2[C@@H]1O[C@H](CO)[C@@H](O)[C@H]1O,-2,8,-8,0,-1,·
O=C(NCc1cccnc1)c1cc(C(=O)C2CC2)c[nH]1,0,5,22*,12,-1,-2
COc1cc(C(=O)N2CCN(C(=O)C3CC3)CC2)cc(OC)c1OC,3,1,20*,-2,0,-4
Cc1ccc(C(=O)NC(=S)Nn2cnnc2)cc1,-2,6,-1,2,0,·
CCCCc1ncc(CN2CCC(n3nccc3NC(=O)C(OC)c3ccccc3)CC2)[nH]1 (stereo not given),-3,-2,-9,-4,0,·
Cc1cc(/C=C2/NC(=O)NC2=O)c(C)n1C,-4,0,0,-1,0,·
NS(=O)(=O)c1ccc(N2N=C(c3ccccc3)CC2c2ccc(Br)cc2)cc1 (stereo not given),·,·,·,4,·,·
CCCCCCCCCCCCCCCC(=O)OC(CC(=O)O)C[N+](C)(C)C (stereo not given),5,5,18*,-1,1,-5
COCCCn1c(=O)c2sccc2n2c(CCCC(=O)NCc3ccc(F)cc3)nnc12,3,-3,0,-9,-1,·
CSc1nc(-c2ccccc2)cc(C)c1C#N,1,9,18*,4,0,-10
C[C@H]1CN=C(Nc2ccccc2)N1CCC1CCCCC1,-7,0,9,12,2,·
CNC(=O)Oc1ccc2c(c1)[C@]1(C)CCN(C)C1N2C (stereo not given in full),0,0,17*,-2,0,-3
O=C(Cc1ccc(Cl)cc1)Nc1ccc(S(=O)(=O)Nc2ncccn2)cc1,-1,-6,-5,4,0,·
SMILES,Keap1 Nrf2 FP,cardiac RTF act,RTF Ca sens inh,E coli Lon inh,C-LANA FP,RTF Ca inh conf
O=C1/C(=C/c2cccs2)COc2ccccc21,2,-7,18*,15,-2,-3
COc1cccc(C2=CC(c3ccc(OC)c(OC)c3OC)n3nnnc3N2)c1 (stereo not given),1,-5,-3,1,-1,·
COc1ccc(-c2nn(-c3ccccc3)cc2C(=O)NCCCn2ccnc2)cc1,1,-4,26*,4,-1,-8
Nc1nnc(SCC(=O)N2CCN(c3ccccc3)CC2)n1-c1ccccc1,-8,-6,18*,1,1,-2
COc1cccc(/C=N/Nc2nc3ccccc3n3cnnc23)c1O,-2,-15,23*,-299,1,40*
C[C@H]1CN=C(Nc2ccccc2)N1CCCC1CCCC1,-4,1,19*,2,2,-2
Cc1cc(C)n2c(SCC(=O)Nc3cc(C)on3)nnc2n1,0,-4,18*,-5,3,-5
CC(/C=C1\SC(=S)N(CC(=O)O)C1=O)=C\c1ccccc1,-8,-3,5,4,2,·
O=c1c2[nH]cnc2n(-c2cccc(F)c2)c(=O)n1Cc1ccccc1,-6,3,-12,-6,-2,·
Cc1ccccc1OCC(=O)Nc1cccc(S(=O)(=O)NC2=NCCC2)c1,3,5,4,-3,0,·
Cc1ccc(S(=O)(=O)c2nnn3c2nc(NC2CCN(Cc4ccccc4)CC2)c2ccccc23)cc1C,4,2,-10,-9,-1,·
CCOC(=O)c1c(C=O)c(C)n(Cc2ccccc2Cl)c1C,-3,1,18*,6,-2,-3
COc1ccc(C(=O)Nc2ccc(C)cc2C(=O)c2ccccc2)c(OC)c1,1,8,17*,3,1,-2
Cc1ccc(CC(=O)Nc2ccc(C(=O)N3CCCCC3)cc2)cc1,-1,0,1,-5,0,·
CC1(C)CC(=O)C(Sc2ccccc2)=C(O)C1,-2,2,56*,-8,2,1
CCN(CC)S(=O)(=O)c1cc(NS(=O)(=O)c2cccc(Cl)c2Cl)ccc1C,2,5,47*,-2,-3,-1
COc1ccc(C(=O)Nc2nccs2)cc1,-1,-2,3,-5,1,·
C=CCn1c(=O)/c(=C/c2ccc(O)cc2)s/c1=C(/C#N)c1nnc2n1CCCCC2,-4,10,-24,-284,-20,·

# Source: PubChem (several laboratories)
